# Reference: PubChem BioAssay
# Activity calls are given as the source filed them.
# What was measured:
# [1] = optical density shifts of acrAB sulA E. coli – strain DRC41, OD650, 48 h, E. coli filamentation inducer project, primary screen (AID 1152); conditions: higher = more signal, called active from +8 up or from −8 down;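 further: E. coli MC1000 strain DRC41 lacking acrAB efflux pump and sulA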
# [2] = probe aLefty1 binding on compound microarray – biochemical, small-molecule microarray, 635/667 nm fluorescence, primary screen (AID 1153); conditions: higher = more signal;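 further: score merges spot fluorescence with signal-to-noise ratio from the scanned slide images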
# [3] = plasmodial surface anion channel blockers, osmotic lysis – cell-based, P. falciparum Indochina, OD700, 1 h, primary screen (AID 1154); conditions: P. falciparum Indochina infected RBC osmotic lysis, higher = more signal, called active from +8 up or from −8 down
# [4] = plasmodial surface anion channel blockers, osmotic lysis – cell-based, P. falciparum Indochina, OD700, 2 h, primary screen (AID 1155);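 further: lysis reports solute entry through the parasite surface anion channel PSAC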; conditions: P. falciparum Indochina infected erythrocytes, higher = more signal, called active from +8 up or from −8 down
# [5] = changes in parasitized red cell lysis, either direction – P. falciparum Indochina, OD700, 3 h, PSAC antagonist project, primary screen (AID 1156); conditions: P. falciparum-infected erythrocytes, osmotic lysis, higher = more signal, called active from +8 up or from −8 down
# [6] = plasmodial surface anion channel blockers, osmotic lysis – cell-based, P. falciparum Indochina, OD700, 18 h, primary screen (AID 1157); conditions: P. falciparum Indochina infected erythrocytes, osmotic lysis OD700, 18 h; higher = more signal, called active from +8 up or from −8 down
# [7] = S6 kinase pathway phospho-S6 level changes – cell-based, A549, cytoblot, luminescence, serum-stimulated, primary screen (AID 1158); conditions: 5 h, higher = more signal;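 further: serum-stimulated A549 lung adenocarcinoma cells; signal is phosphorylated S6 detected by cytoblot immunostaining with HRP secondary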
# [8] = molecular target: NADPH oxidase 2 (Homo sapiens) (UniProt P04839); assay: compounds shifting NOX2 Amplex Red fluorescence – cell-based, HEK293-NOX2, PMA-stimulated, NOX inhibitor project, primary screen (AID 1159); conditions: 45 min, higher = more signal, called active from +8 up or from −8 down; further: test concentration not given here
# [9] = molecular target: NADPH oxidase 4 (Homo sapiens) (UniProt Q9NPH5); assay: compounds shifting NOX4 Amplex Red fluorescence – cell-based, HEK293-NOX4, tetracycline-induced, NOX inhibitor project, primary screen (AID 1160); conditions: HEK293-NOX4, Amplex Red H2O2 fluorescence, 45 min; higher = more signal, called active from +8 up or from −8 down
# [10] = molecular target: NADPH oxidase 5 (Homo sapiens) (UniProt Q96PH1); assay: compounds shifting NOX5 Amplex Red fluorescence – cell-based, HEK293-NOX5, NOX inhibitor project, primary screen (AID 1161); conditions: HEK293-NOX5, ionomycin, 45 min, higher = more signal
# [11] = compound effects on lung adenocarcinoma cell viability – A549, calcein-AM fluorescence, 48 h, basal, profiling panel (AID 1162); conditions: higher = more signal; further: test concentration not given here
# [12] = compound effects on differentiated 3T3-L1 adipocyte viability – cell-based, 3T3-L1 adipocytes, calcein-AM fluorescence, 48 h, basal, profiling panel (AID 1163); conditions: 3T3-L1 adipocytes viability, higher = more signal; further: test concentration not given here
# [13] = compound effects on hepatocellular carcinoma cell viability – HepG2, calcein-AM fluorescence, 48 h, basal, profiling panel (AID 1164); conditions: higher = more signal; further: test concentration not given here
# [14] = compound effects on multiple myeloma cell viability – MM1S, calcein-AM fluorescence, 48 h, basal, profiling panel (AID 1165); conditions: higher = more signal; further: test concentration not given here
# [15] = calcein-AM signal in unstimulated myeloma cells – cell-based, calcein-AM fluorescence, 48 h, PK04 Diversity Set, profiling panel (AID 1166); conditions: RPMI8226 myeloma viability, higher = more signal;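 further: cells grown under basal conditions without added stimulus; test concentration not given here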
# [16] = JC-1 mitochondrial signal, unstimulated HepG2 cells – cell-based, JC-1 fluorescence, 24 h, 100 nL compound, profiling panel (AID 1167); conditions: HepG2 mitochondrial potential, higher = more signal; further: test concentration not given here
# [17] = JC-1 mitochondrial signal, unstimulated adipocytes – cell-based, JC-1 fluorescence, 3T3-L1 adipocytes, 24 h, 100 nL compound, profiling panel (AID 1168); conditions: JC-1 mitochondrial fluorescence, higher = more signal, called active from +8 up or from −8 down; further: test concentration not given here
# [18] = JC-1 mitochondrial signal, unstimulated myeloma cells – cell-based, JC-1 fluorescence, RPMI8226, 24 h, 100 nL compound, profiling panel (AID 1169); conditions: JC-1 mitochondrial potential fluorescence, higher = more signal; further: test concentration not given here
# [19] = JC-1 mitochondrial signal, unstimulated MM1S myeloma – cell-based, JC-1 fluorescence, 24 h, 100 nL compound, profiling panel (AID 1170); conditions: MM1S mitochondrial potential, higher = more signal; further: test concentration not given here
# [20] = resazurin metabolic signal in A549 cells – cell-based, resazurin fluorescence, 24 h, PK04 Diversity Set, profiling panel (AID 1171); conditions: A549 viability, higher = more signal, called active from +8 up or from −8 down; further: test concentration not given here
# NADPH oxidase 4 (Homo sapiens), sequence (Q9NPH5 whole entry, looked up): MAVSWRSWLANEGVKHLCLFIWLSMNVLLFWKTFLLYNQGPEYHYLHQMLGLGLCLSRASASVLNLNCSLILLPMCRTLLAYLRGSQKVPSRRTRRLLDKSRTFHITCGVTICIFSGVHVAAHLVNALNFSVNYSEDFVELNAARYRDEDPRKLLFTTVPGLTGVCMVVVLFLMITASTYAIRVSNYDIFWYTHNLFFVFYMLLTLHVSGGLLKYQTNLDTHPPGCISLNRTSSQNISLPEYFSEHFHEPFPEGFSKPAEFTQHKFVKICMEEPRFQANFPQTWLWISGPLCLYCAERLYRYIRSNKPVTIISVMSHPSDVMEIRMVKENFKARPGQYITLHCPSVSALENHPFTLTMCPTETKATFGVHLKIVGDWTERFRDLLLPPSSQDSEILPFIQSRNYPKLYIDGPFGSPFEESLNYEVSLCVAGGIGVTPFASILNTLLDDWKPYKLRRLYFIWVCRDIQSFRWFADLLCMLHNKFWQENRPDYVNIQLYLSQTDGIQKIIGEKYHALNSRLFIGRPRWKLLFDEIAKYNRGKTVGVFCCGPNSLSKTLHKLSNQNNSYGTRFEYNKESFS
# NADPH oxidase 2 (Homo sapiens), sequence (P04839 whole entry, looked up): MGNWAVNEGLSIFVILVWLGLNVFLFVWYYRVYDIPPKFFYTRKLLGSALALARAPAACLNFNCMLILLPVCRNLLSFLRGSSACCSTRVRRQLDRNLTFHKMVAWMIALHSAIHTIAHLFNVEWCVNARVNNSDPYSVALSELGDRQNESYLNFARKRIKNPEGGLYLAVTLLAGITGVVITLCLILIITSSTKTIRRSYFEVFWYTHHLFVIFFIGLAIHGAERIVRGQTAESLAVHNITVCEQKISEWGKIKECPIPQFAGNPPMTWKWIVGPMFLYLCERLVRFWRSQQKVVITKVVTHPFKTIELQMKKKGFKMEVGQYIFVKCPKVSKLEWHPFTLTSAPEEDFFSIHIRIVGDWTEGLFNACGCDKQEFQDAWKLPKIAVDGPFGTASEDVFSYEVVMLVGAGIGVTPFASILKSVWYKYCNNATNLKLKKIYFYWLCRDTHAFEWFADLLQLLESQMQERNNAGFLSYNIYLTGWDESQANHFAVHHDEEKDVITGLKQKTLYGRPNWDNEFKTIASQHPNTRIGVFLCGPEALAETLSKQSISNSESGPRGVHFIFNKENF
# NADPH oxidase 5 (Homo sapiens), sequence (Q96PH1 whole entry, looked up): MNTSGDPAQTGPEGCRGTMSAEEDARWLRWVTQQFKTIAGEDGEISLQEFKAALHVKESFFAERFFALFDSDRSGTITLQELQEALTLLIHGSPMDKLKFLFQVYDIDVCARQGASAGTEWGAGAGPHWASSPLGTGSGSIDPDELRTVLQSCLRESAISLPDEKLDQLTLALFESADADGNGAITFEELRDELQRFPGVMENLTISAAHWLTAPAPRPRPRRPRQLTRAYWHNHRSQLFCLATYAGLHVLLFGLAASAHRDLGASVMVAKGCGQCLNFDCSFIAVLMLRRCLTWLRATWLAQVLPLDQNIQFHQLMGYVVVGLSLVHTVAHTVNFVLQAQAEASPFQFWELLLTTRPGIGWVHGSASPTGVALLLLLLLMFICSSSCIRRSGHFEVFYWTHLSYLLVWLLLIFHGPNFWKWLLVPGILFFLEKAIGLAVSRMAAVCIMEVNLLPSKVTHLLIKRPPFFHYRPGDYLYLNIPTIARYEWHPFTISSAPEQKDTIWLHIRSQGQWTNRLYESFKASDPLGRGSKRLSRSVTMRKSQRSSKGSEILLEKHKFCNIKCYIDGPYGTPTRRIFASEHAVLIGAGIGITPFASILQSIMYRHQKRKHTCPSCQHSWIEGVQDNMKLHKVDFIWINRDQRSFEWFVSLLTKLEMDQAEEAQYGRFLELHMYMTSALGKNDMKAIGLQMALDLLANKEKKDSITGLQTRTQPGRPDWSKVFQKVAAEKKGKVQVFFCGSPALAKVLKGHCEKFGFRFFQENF
Compound,z-score [1],composite z-score [2],z-score [3],z-score [4],z-score [5],z-score [6],z-score [7],z-score [8],z-score [9],z-score [10],z-score [11],z-score [12],z-score [13],z-score [14],z-score [15],z-score [16],z-score [17],z-score [18],z-score [19],z-score [20]
C#CCCCON=C1C[C@@H](O)[C@@H](O)[C@@H]2[C@@H]3C(=O)N(C(C)(C)C)C(=O)[C@@H]3CC[C@H]12,0.233 (inactive),0.571,3.84 (inactive),0.371 (inactive),-0.342 (inactive),0.204 (inactive),-0.162,-0.722 (inactive),0.132 (inactive),0.307,0.053,-0.304,0.673,0.505,-0.413,-0.161,-0.505 (inactive),0.386,-0.708,-0.496 (inactive)
CCOC(=O)[C@H](Cc1ccccc1)NC(=O)CCC1CC(OC(=O)NCCc2ccc(F)cc2)CC2(CCCC(COC(=O)NCCc3ccccc3OC)O2)O1 (stereo not given in full),-1.1 (inactive),-0.0075,0.425 (inactive),0.136 (inactive),-0.106 (inactive),0.174 (inactive),0.392,-0.106 (inactive),0.151 (inactive),0.294,-0.793,-0.702,0.492,-2.99,-1.42,0.723,0.3 (inactive),0.165,-1.02,-0.301 (inactive)
COc1cccc([C@@H]2Oc3ccc(OC)cc3C(=O)[C@H]2O)c1,-0.542 (inactive),-0.101,4.92 (inactive),-0.384 (inactive),1.13 (inactive),-1.28 (inactive),2.08,-2.25 (inactive),-1.51 (inactive),-1.77,0.0549,0.856,-2.24,-2.89,-2.25,-2.31,-0.0174 (inactive),1.04,-0.27,-0.214 (inactive)
O=C(NN=C1C[C@@H](O)[C@@H](O)[C@@H]2[C@@H]3C(=O)N(C4CCCCC4)C(=O)[C@@H]3CC[C@H]12)OCc1ccccc1,-0.898 (inactive),0.0721,7.54 (inactive),0.844 (inactive),0.522 (inactive),0.551 (inactive),0.0279,-0.0856 (inactive),-1.85 (inactive),-0.671,0.215,0.0766,-0.822,-0.816,-0.284,-1.14,-0.458 (inactive),0.219,0.703,-0.401 (inactive)
CC(C)=CCCC(C)=CCON=C1C[C@@H](O)[C@@H](O)[C@@H]2[C@@H]3C(=O)N(C(C)(C)C)C(=O)[C@@H]3CC[C@H]12,0.367 (inactive),-0.0603,-0.22 (inactive),0.28 (inactive),-0.921 (inactive),-0.138 (inactive),-0.443,0.799 (inactive),0.427 (inactive),0.0706,0.0088,0.729,-0.465,0.387,-0.306,-0.00723,0.111 (inactive),-0.15,0.598,-0.624 (inactive)
COC(=O)[C@H](C)NC(=O)CCC1CC(OC(=O)NCc2ccc3c(c2)OCO3)CC2(CCCC(COC(=O)NCC3CCCCC3)O2)O1 (stereo not given in full),-0.23 (inactive),-0.0984,0.858 (inactive),-0.53 (inactive),-0.508 (inactive),-0.167 (inactive),0.224,-0.373 (inactive),0.62 (inactive),-0.651,-0.374,-0.335,-0.653,-3.22,-0.103,-0.283,-0.183 (inactive),0.34,-0.0549,0.619 (inactive)
CCOC(=O)[C@H](Cc1ccccc1)NC(=O)CCC1CC(OC(=O)NCc2cccc3ccccc23)CC2(CCCC(COC(=O)NCCC(C)C)O2)O1 (stereo not given in full),0.165 (inactive),-0.0733,15.9 (active),1.95 (inactive),-2.04 (inactive),-0.492 (inactive),0.255,1.59 (inactive),1.24 (inactive),0.101,0.509,-0.0617,-0.166,0.389,0.302,-0.433,-0.133 (inactive),-0.758,-0.121,1.32 (inactive)
CO[C@H]1COC(=O)[C@@H](C)COC(=O)[C@H](COCc2ccccc2)NC(=O)CC=C[C@H]1C,-1.17 (inactive),-0.0654,-0.262 (inactive),0.149 (inactive),-0.0011 (inactive),0.156 (inactive),0.503,-1.95 (inactive),0.126 (inactive),0.284,0.362,0.293,0.298,0.555,0.34,1.36,-0.213 (inactive),0.529,2.5,0.266 (inactive)
COC(=O)CC=C[C@@H](C)[C@@H](C=NOC[C@H]1O[C@H](c2ccccc2)C=C[C@@H]1Oc1ccc(OC)cc1)NS(=O)(=O)c1ccc(C)cc1,-0.272 (inactive),-0.147,4.79 (inactive),1.56 (inactive),0.949 (inactive),0.857 (inactive),0.0859,-0.273 (inactive),0.0179 (inactive),-0.523,-1.31,-0.486,-0.43,-1.7,-1.2,0.0495,-1.06 (inactive),0.689,-0.077,-0.374 (inactive)
